Results as given in PubChem BioAssay.
Values joined by “and” are separate entries in the source; they are usually repeats but may differ in a detail not shown here. Equal entries are not always repeated.

Assay: HD-MB03 medulloblastoma cell growth inhibition, synergistic combos for chromothripsis tumors, BGB or cisplatin IC20 combos (AID 1671455);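 also: 0% = vehicle DMSO and 100% = high DMSO as cytotoxic control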
Conditions: HD-MB03 medulloblastoma cells, measured here: combo with cisplatin at IC20, at 0.5 µM, stronger effect = higher value

| SMILES | inhibition |
| --- | --- |
| COc1ccccc1S(=O)(=O)Nc1ccc2c(c1)CN(C)C(=O)N2 | -6.26% |
| Cc1cc(C#N)cc(C)c1Oc1nc(Nc2ccc(C#N)cc2)nc(N)c1Br | -1.27% |
| Nc1ncn(C2OC(CO)C(O)C2O)c(=O)n1 (stereo not drawn) | 0.735% |
| Cc1cc(C)c(Nc2ccnc(Nc3ccc(C#N)cc3)n2)c(C)c1 | -28.7% |
| COc1ccc(CC(N)C(=O)NC2C(CO)OC(n3cnc4c(N(C)C)ncnc43)C2O)cc1 (stereo not drawn) | 91.5% and 99.7% |
| O=c1ccn(C2OC(CO)C(O)C2O)c(=O)[nH]1 (stereo not drawn) | 13.4% and -11.6% |
| CC=C1NC(=O)C2CSSCCC=CC(CC(=O)NC(C(C)C)C(=O)N2)OC(=O)C(C(C)C)NC1=O (stereo not drawn) | 99.8% and 100% |
| CN(C)CC(=O)Nc1ccc2[nH]c(=O)c3ccccc3c2c1 | -8.4% and -20.4% and -29.9% |
| CC1OC(n2cc(F)c(=O)[nH]c2=O)C(O)C1O (stereo not drawn) | -10.3% |
| Nc1ccn(C2OC(CO)C(O)C2(F)F)c(=O)n1 (stereo not drawn) | 96.8% and 96.7% and 96% |
| Cc1cn(C2CC(N=[N+]=[N-])C(CO)O2)c(=O)[nH]c1=O (stereo not drawn) | -27.8% and -2.64% |
| CC(C=CC(=O)NO)=CC(C)C(=O)c1ccc(N(C)C)cc1 (stereo not drawn) | 99.7% |
| NC(=S)NN=Cc1ncccc1N | -15.8% |
| CC(C)(C#N)c1ccc(N2C(=O)OCc3cnc4ccc(-c5cnc6ccccc6c5)cc4c32)cc1 | -8.16% |
| CC1CN(c2c(F)c(N)c3c(=O)c(C(=O)O)cn(C4CC4)c3c2F)CC(C)N1 (stereo not drawn) | 2.33% |
| CCCCN(Cc1ccc(C(=O)NO)cc1)C(=O)Nc1ccccc1 | 19.9% and -1.69% |
| O=c1[nH]cnc2c1ncn2C1OC(CO)C(O)C1O (stereo not drawn) | -27.8% and -18.3% |
| Cc1cc(C=CC#N)cc(C)c1Nc1ccnc(Nc2ccc(C#N)cc2)n1 | -1.41% |
